Screening data: PubChem BioAssay, Johns Hopkins Ion Channel Center
KCNQ2 block = blocks the rat KCNQ2 potassium channel; CHO-K1 KCNQ2, FluxOR thallium flux, 20 min; stronger effect = lower value; B-score at 10 µM; 310,000 tested, 1.1% active;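 active = fluorescence ratio B-score at most minus 3 library SDs, with starting brightness B-score within 2 library SDs, cut at about -5.5 in these data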
KCNQ2 enhance = potentiators of rat KCNQ2 potassium channel; 310,000 tested, 0.54% active; B-score at 10 µM; CHO-K1 KCNQ2, FluxOR thallium flux fluorescence; stronger effect = higher value; O88943; AID 2239;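 active = fluorescence ratio B-score at least 3 SD of library B-scores, with initial fluorescence B-score within 3 of them, cut at about 5.3 in these data; same plate scores as AID 2156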;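 also: B-score of peak minus minimum over baseline fluorescence ratio after K+ and Tl+ stimulus; positive B-score means potentiation of KCNQ2 with more thallium influx and brighter signal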
Kir21 conf inh = confirmation of mouse Kir2.1 potassium channel inhibitors | shares compounds with KCNQ2 enhance | Kir2.1-expressing cells, FluxOR thallium flux fluorescence; stronger effect = lower value | Tl flux remaining, % of negative control (stronger effect = lower value), % at 10 µM | 2,300 tested, 41% active | AID 2032;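 active = Primary-screen hit whose thallium flux fell at least 3 control SD below untreated wells in both duplicates, with normal baseline fluorescence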;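 also: 0% = blank wells without stimulus and 100% = stimulated no-compound controls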
HEK293 ctr = alters thallium flux in parental HEK293 cells, Kir2.1 counter-screen; shares compounds with KCNQ2 enhance; FluxOR thallium flux fluorescence; 0% = unstimulated blank wells; FluxOR signal as % of negative control (100 = no effect), % at 10 µM; 2,300 tested, 19% active; AID 2105;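 active = dye signal at least 3 control SD above or below untreated wells in both duplicates, raw fluorescence within 3, either direction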;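 also: percent is based on the flux ratio of peak minus minimum fluorescence over baseline F0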
CHO-K1 Tl ctr = counter-screen for KCNQ2 potentiators: effect in parental CHO-K1 cells; shares compounds with KCNQ2 enhance; FluxOR thallium flux fluorescence; zero = vehicle mean+3SD, 100% = vehicle-minus-blank window; activity increase over 3SD of controls, % at 10 µM; 1,200 tested, 43% active; AID 2282;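 active = signal rise of at least 3 SD above the untreated control mean, in both duplicate wells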;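 also: counter screen of KCNQ2 potentiator hits so any rise reflects channel-independent effects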
KCNQ1 pot spec = tests whether KCNQ2 potentiators also act on human KCNQ1 | shares compounds with KCNQ2 enhance | CHO KCNQ1 stable, FluxOR thallium flux fluorescence; beyond 3SD, as % of vehicle-control signal | activation over 3SD threshold, % at 10 µM | 1,200 tested, 28% active;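 active = fluorescence ratio rise of at least 3 SD of vehicle wells above their mean, in both replicate wells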;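 also: 0% = vehicle mean plus 3 SD and 100% = vehicle minus unstimulated blank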
KCNQ2 pot conf = rat KCNQ2 channel potentiator confirmation. shares compounds with KCNQ2 enhance. CHO-KCNQ2 cells, FluxOR thallium flux fluorescence. potentiation, less the hit threshold, % at 10 µM. 1,200 tested, 68% active. AID 2287;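 active = fluorescence ratio rising 3 SD or more over the vehicle control mean in both replicates, plus primary screen hit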;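 also: peak minus minimum thallium fluorescence divided by baseline after K/Tl stimulus; 0% = vehicle mean plus 3 SD and 100% = vehicle minus unstimulated blank difference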
Kir21 spec = tests whether KCNQ2 potentiators also affect mouse Kir2.1; shares compounds with KCNQ2 enhance; 1,200 tested, 2% active; activity over 3SD threshold, % at 10 µM; HEK293 Kir2.1, FluxOR thallium flux fluorescence;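 active = fluorescence ratio rise of at least 3 SD above the vehicle-control mean, seen in both replicates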;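 also: 0% = vehicle mean plus 3 SD and 100% = vehicle minus no-stimulus blank window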
KCNQ2 W236L pot = rat KCNQ2 W236L mutant potentiation by KCNQ2 potentiators; CHO KCNQ2-W236L, automated patch clamp current; 940 tested, 10% active; current increase over 3SD of negative controls (%), stronger effect = higher value, % at 25 µM; shares compounds with KCNQ2 enhance;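 active = current increase at least 3 SD of the untreated controls above them in both duplicate recordings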
Target sequence (O88943 whole entry W236L, looked up): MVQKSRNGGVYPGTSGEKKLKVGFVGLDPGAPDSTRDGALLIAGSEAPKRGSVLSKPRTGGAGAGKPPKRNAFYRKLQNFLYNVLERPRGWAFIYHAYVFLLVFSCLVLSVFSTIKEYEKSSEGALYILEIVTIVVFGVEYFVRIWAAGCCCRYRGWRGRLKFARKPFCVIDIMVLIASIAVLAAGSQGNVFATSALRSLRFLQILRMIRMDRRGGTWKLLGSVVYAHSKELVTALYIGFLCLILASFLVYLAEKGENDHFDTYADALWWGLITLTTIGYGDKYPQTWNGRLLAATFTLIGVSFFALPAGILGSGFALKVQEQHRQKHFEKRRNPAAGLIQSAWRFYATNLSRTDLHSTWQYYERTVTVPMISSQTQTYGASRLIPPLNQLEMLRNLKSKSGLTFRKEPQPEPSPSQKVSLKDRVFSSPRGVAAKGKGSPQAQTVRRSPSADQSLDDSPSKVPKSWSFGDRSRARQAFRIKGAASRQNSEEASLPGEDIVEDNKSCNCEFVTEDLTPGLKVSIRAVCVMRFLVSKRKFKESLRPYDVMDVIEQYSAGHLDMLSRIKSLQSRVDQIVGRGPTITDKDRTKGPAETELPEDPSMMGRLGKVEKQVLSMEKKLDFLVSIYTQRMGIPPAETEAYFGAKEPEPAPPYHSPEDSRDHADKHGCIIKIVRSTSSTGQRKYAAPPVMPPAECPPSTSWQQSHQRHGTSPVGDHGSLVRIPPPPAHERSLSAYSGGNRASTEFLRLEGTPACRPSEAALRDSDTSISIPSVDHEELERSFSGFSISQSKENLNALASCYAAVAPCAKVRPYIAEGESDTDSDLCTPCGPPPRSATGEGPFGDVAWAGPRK
Numbers without * were called inactive; i = inactive; nt = not tested or not shown. Only some compounds are listed: those with a hit (about 1.6% of all), similar ones and a draw of the others.

SMILES	KCNQ2 block	KCNQ2 enhance	Kir21 conf inh	HEK293 ctr	others
CCc1cc(-c2n[nH]c(C)c2-c2nc3ccccc3s2)c(O)cc1OCC(=O)NN	i	nt	nt	nt
COc1ccc(Cl)cc1C(=O)NNC(=O)CN1C(=O)C2CC=CCC2C1=O (configuration not stated)	i	0.09	nt	nt
CS(=O)(=O)N(CC(=O)NCCSCc1ccccc1)c1ccccc1F	i	0.85	nt	nt
CCOC(=O)Cn1c(=N)n(CCOc2ccc(Br)cc2)c2ccccc21	i	nt	36%*	i
Cc1noc(C)c1C(=O)N1CCC2(CC1)Oc1ccc(F)cc1C(=O)C21CC(c2ccc(Cl)cc2)=NO1 (configuration not stated)	i	0.08	nt	nt
Cc1sc2nc[nH]c(=S)c2c1-c1ccccc1	i	12*	i	i	CHO-K1 Tl ctr=-12;KCNQ1 pot spec=13*;KCNQ2 pot conf=40*;Kir21 spec=-24;KCNQ2 W236L pot=i
CSC(=S)N/N=C(\C)c1ccccc1	i	8.7*	i	288%*	CHO-K1 Tl ctr=-12;KCNQ1 pot spec=-12;KCNQ2 pot conf=26*;Kir21 spec=-15;KCNQ2 W236L pot=9.3%*
CSCC[C@H](NC(=O)Cc1c(C)c2cc3c4c(oc3cc2oc1=O)CCCC4)C(=O)O	i	0.62	nt	nt
Cc1occc1C(=O)Nc1cccc2ccccc12	i	11*	i	i	CHO-K1 Tl ctr=11*;KCNQ1 pot spec=-16;KCNQ2 pot conf=56*;Kir21 spec=-38;KCNQ2 W236L pot=i
CCN=C(NCC)SC1CC(=O)N(c2ccc(OC)cc2)C1=O (configuration not stated)	i	nt	nt	nt
Cn1c(C(=O)OCC(=O)NCCc2ccccc2)cc2sccc21	i	nt	nt	nt
Oc1ccc(Br)cc1/C=N/n1c(C2CCCCC2)n[nH]c1=S	i	7.4*	i	i	CHO-K1 Tl ctr=70*;KCNQ1 pot spec=-12;KCNQ2 pot conf=-16;Kir21 spec=-19
NC(=O)Nc1ccccc1C(=O)N1CCC(O)(c2ccc(Cl)cc2)CC1	i	0.18	nt	nt
NC(=O)c1ccc(NC(=O)CNC(c2ccccc2)c2ccccc2)cc1	i	0.86	nt	nt
Cc1cc(C)c(S(=O)(=O)N(C)CC(=O)N2CCCCC2)c(C)c1	i	nt	nt	nt
CC(NC(=O)c1ccncc1)C(C)(C)C (configuration not stated)	i	16*	i	i	CHO-K1 Tl ctr=-15;KCNQ1 pot spec=-18;KCNQ2 pot conf=-18;Kir21 spec=-39
COC(=O)[C@@H]1CCCN1C(=O)[C@@H](NC(=O)OC(C)(C)C)C(C)C	i	0.51	nt	nt
Cc1ccc(-c2nn(-c3ccccc3)cc2CSC(=N)N)cc1	i	nt	i	i
COc1ccc(NC(=O)C(OC)c2ccccc2)cc1Cl (configuration not stated)	i	2.5	nt	nt
Cc1cccc(Oc2ccccc2NC(=O)CN2C(=O)NC3(CCCC3)C2=O)c1	i	4.4	nt	nt
CN(C)/C(=N\S(=O)(=O)c1ccc(Br)cc1)c1ccccc1	i	1.3	nt	nt
COc1ccc(Nc2nc(N3CCCCC3)nc3ccccc23)c(OC)c1	i	nt	i	i
O=C(CSc1nc(-c2ccco2)cc(C(F)(F)F)n1)N1CCN(c2cccc(Cl)c2)CC1	i	7.9*	i	76%*	CHO-K1 Tl ctr=15*;KCNQ1 pot spec=60*;KCNQ2 pot conf=-16;Kir21 spec=-44
COCCCNC(=O)CSc1nc2ccccc2c(=O)n1CCCN1CCCCC1	i	0.68	nt	nt
C=CCNC(=S)NNC(=O)c1ccc(C)c(Cl)c1	i	nt	nt	nt
Cc1ccc2cc(CN(Cc3ccco3)C(=O)NCc3ccccc3)c(=O)[nH]c2c1C	i	nt	nt	nt
C=CCSc1nc(C)c2cc(C)cc(C)c2n1	i	nt	nt	nt
O=C(CCN1CCN(Cc2ccccc2)CC1)NNC(=O)Nc1cccc([N+](=O)[O-])c1	i	nt	nt	nt
O=C(Oc1ccc(=O)n(-c2ccccc2)n1)c1ccccc1	i	nt	61%*	i
Cc1cc(=O)oc2cc(OC(=O)c3ccco3)ccc12	i	0.19	i	i
